Laboratory results reported in PubChem BioAssay (NCATS).
Values without a mark were called inactive. Records with an inconclusive call do not appear. A call without a number means that no potency is given here. Activity calls are given as the source filed them. Calls follow the shape of the dose curve; as a rule, active = well fitted curve in the direction sought with a large enough effect; inconclusive = small, poorly fitted or top-dose-only effect, or another doubt; inactive = no such curve, though single readings can be large; an effect the other way counts as inactive or inconclusive.

Tests used:
[1] = molecular target: Glutathione peroxidase 1 (Homo sapiens) (UniProt P07203); experiment: Primary qHTS Assay for Inhibitors of Recombinant Selenoprotein Glutathione Peroxidase 1 (GPX1) (AID 1845191); also: nearly all actives have a fitted effect of over 65% in size
Summary of the method: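 GPX1 10 nM, GR 100 nM, GSH 1 mM, NADPH 0.5 mM, CHP 0.5 mM (final). 30-min cpd preincubation, RT. Ex340/Em450 read t=0, t=15 min.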

[2] = molecular target: Phospholipid hydroperoxide glutathione peroxidase GPX4 (Homo sapiens) (UniProt P36969); experiment: Primary qHTS Assay for Inhibitors of Recombinant Selenoprotein Glutathione Peroxidase 4 (GPX4) (AID 1845192); also: nearly all actives have a fitted effect of over 65% in size; as to activity change, negative = inhibition: series mostly up to about 50 µM
Summary of the method: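 qHTS, GR-coupled: GPX4 200 nM + cpd 30 min RT → GSH 1 mM, NADPH 0.5 mM, GR 100 nM → CHP 0.5 mM start; fluor 340/450 at t0 and t15 min; no-enzyme wells as control.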

[3] = molecular target: Luciferin 4-monooxygenase (Photinus pyralis) (UniProt P08659); experiment: Primary firefly luciferase (FLuc) qHTS assay for identification of artifact compounds. (AID 1845220); also: nearly all actives have a fitted effect of over 60% in size; as to activity change, negative = inhibition: series mostly up to about 54 µM
Summary of the method: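 In this counter-screen for luciferase artifacts, test compounds met substrate (10 uM each luciferin and ATP) before 10 nM enzyme started the reaction. Light output was measured 5 min later.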

[4] = Primary fluorescence-based thiol-reactive (MSTI) qHTS assay for identification of artifact compounds. (AID 1845221); also: nearly all actives have a fitted effect of over 65% in size; also: potency is read from the fitted curve at half-maximal effect;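 as to activity change, negative = thiol reactive: series mostly up to about 54 µM; thiol-reactive compounds lower the probe fluorescence signal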
Summary of the method: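 qHTS titration of compound; 4 uM MSTI, PBS pH 7.4, 2% DMSO; 1 h RT, dark; fluorescence 525/598 nm; normalized to Acetyl-MSTI and MSTI; 4-parameter Hill fit.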

[5] = tested on: Nanoluciferase (engineered Oplophorus gracilirostris luciferase); experiment: Primary Nanoluciferase (NLuc) qHTS assay for identification of artifact compounds. (AID 1845222);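 also: NLuc secreted into diluted conditioned medium of S16 cells; series mostly up to about 54 µM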
Summary of the method: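 Using secreted nanoluciferase in S16 culture medium (0.22 um filtered, 1:55 dilution), compounds were preincubated 15 min at RT. Signal was generated with Nano-Glo reagent (1:100) over 5 min.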

[6] = Primary redox qHTS assay for identification of artifact compounds. (AID 1845223)
Summary of the method: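 Redox-cycling detection via DTT (250 uM final) oxidation coupled to Amplex Red (25 uM)/HRP (250 mU/mL) in HBSS. 15 min preincubation plus 30 min after DTT, room temperature. Ex/Em 525/598 nm; 4-parameter Hill fit against DMSO and 10 uM DA3003.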

Chain of Phospholipid hydroperoxide glutathione peroxidase GPX4 (Homo sapiens) (P36969 whole entry, looked up): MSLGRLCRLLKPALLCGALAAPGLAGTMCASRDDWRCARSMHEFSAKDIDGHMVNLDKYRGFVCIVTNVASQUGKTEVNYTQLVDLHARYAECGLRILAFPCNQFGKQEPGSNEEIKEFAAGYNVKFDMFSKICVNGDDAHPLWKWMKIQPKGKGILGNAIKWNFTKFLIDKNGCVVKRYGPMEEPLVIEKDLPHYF
Chain of Glutathione peroxidase 1 (Homo sapiens) (P07203 whole entry, looked up): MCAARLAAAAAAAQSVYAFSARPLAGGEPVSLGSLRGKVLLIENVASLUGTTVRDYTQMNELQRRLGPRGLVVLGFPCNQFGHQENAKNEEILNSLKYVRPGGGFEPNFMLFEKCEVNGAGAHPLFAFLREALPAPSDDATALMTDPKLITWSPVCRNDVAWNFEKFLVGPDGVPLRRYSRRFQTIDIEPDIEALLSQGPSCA

SMILES	Potency [1]	Potency [2]	Potency [3]	Potency [4]	Potency [5]	Potency [6]	activity change, negative = inhibition [3]	activity change, negative = thiol reactive [4]	activity, negative = inhibition [5]	redox activity (% of DA3003) [6]	outcome [1]	outcome [2]
CN(C)C/C=C/C(=O)Nc1cccc(C(=O)Nc2ccc(Nc3nccc(-c4cccnc4)n3)cc2)c1	inactive	inactive	inactive	inactive	inactive	inactive	–	–	–	–	–	–
COc1c2c(c(C)c3c1C(=O)OC3)OC1(C)CC(O)C34OC(OC)(OC3(C)C)C(O)CC4(C)C1C2 (stereo not drawn)	inactive	inactive	inactive	inactive	inactive	inactive	–	–	–	–	–	–
N#C[C@@H]1C[C@H](F)CN1C(=O)CNC1[C@H]2CN(C(=O)c3ccc(F)cc3)C[C@@H]12 (stereo partly drawn)	inactive	inactive	inactive	inactive	inactive	inactive	–	–	–	–	–	–
CC1=C2C3OC(=O)C(C)C3(O)CCC2(C)CCC1O (stereo not drawn)	inactive	inactive	inactive	11.9 µM (active)	inactive	inactive	–	–	–	–	–	–
O=C(OC[C@H]1O[C@H](O[C@]2(CO)O[C@H](CO)[C@@H](O)[C@@H]2O)[C@H](O)[C@@H](O)[C@@H]1O)c1ccccc1	inactive	inactive	inactive	inactive	inactive	inactive	–	–	–	–	–	–
O=C(Nc1ccccc1)N1CCN(Cc2ccc3ccccc3n2)CC1	inactive	inactive	inactive	inactive	inactive	inactive	–	–	–	–	–	–
O=C(N/N=C/c1ccc(O)c(O)c1)c1cc2ccccc2cc1O	inactive	inactive	inactive	0.707 µM (active)	inactive	inactive	–	–	–	–	–	–
C=C[C@H]1[C@H](O[C@@H]2O[C@H](CO)[C@@H](O)[C@H](O)[C@H]2O)OC=C(C(=O)OC)[C@H]1CC(=O)O	inactive	inactive	inactive	inactive	inactive	inactive	–	–	–	–	–	–
C=C1C[C@]23C[C@H]1[C@@H](O)C[C@H]2[C@@]12C=C[C@H](O)[C@@](C)(C(=O)O1)[C@H]2[C@@H]3C(=O)O	inactive	inactive	inactive	inactive	inactive	inactive	–	–	–	–	–	–
CC1CC[C@]2(C(=O)O)CC[C@]3(C(=O)O)C(=CCC4[C@@]5(C)CC[C@H](O[C@@H]6O[C@H](CO)[C@@H](O)[C@H](O)[C@H]6O)C(C)(C)C5CC[C@]43C)C2C1C (stereo partly drawn)	inactive	inactive	inactive	inactive	inactive	inactive	–	–	–	–	–	–
CC1(C)CC[C@]2(C(=O)O[C@@H]3O[C@H](CO)[C@@H](O)[C@H](O)[C@H]3O)CC[C@]3(C)C(=CCC4[C@@]5(C)CC[C@H](O[C@@H]6O[C@H](C(=O)O)[C@@H](O)[C@H](O[C@@H]7O[C@H](CO)[C@H](O)[C@H](O)[C@H]7O)[C@H]6O)C(C)(C)C5CC[C@]43C)C2C1 (stereo partly drawn)	inactive	inactive	–	–	–	–	-3.44% [at 11.6 µM]	172% [at 11.5 µM]	3.94% [at 11.6 µM]	0.97% [at 11.5 µM]	–	–
Cc1cc(C(=O)N2Cc3cnn(C)c3Nc3ccccc32)ccc1CNC(=O)N1CCC[C@H]1C(=S)N1CCCN(C)CC1	inactive	inactive	inactive	inactive	inactive	inactive	–	–	–	–	–	–
C=C1C(=O)OC2CC3(C)C(CC12)C(C)=CC(O)C3OC(C)=O (stereo not drawn)	inactive	inactive	inactive	5.85 µM (active)	inactive	inactive	–	–	–	–	–	–
CC(C)CCC[C@@H](C)[C@H]1CC[C@H]2[C@@H]3CC(=O)[C@H]4C[C@@H](O)CC[C@]4(C)[C@H]3CC[C@]12C	inactive	inactive	inactive	inactive	inactive	inactive	–	–	–	–	–	–
C[C@@H]1O[C@@H](O[C@H]2[C@H](O[C@H]3[C@H](O)[C@@H](C(=O)O)O[C@@H](O[C@H]4CC[C@@]5(C)C(CC[C@]6(C)C5CC[C@]57OC[C@@]8(CCC(C)(C)CC85)[C@H](O)C[C@]76C)C4(C)C)[C@@H]3O[C@@H]3O[C@H](CO)[C@@H](O[C@@H]4OC[C@@H](O)[C@H](O)[C@H]4O)[C@H](O)[C@H]3O)O[C@H](CO)[C@H](O)[C@@H]2O)[C@H](O)[C@H](O)[C@H]1O (stereo partly drawn)	–	–	–	–	–	–	0.267% [at 11.6 µM]	330% [at 11.5 µM]	0% [at 11.6 µM]	15% [at 11.5 µM]	inactive [at 9.52 µM]	inactive [at 9.73 µM]
CC(C)CNCc1ccc(-c2ccccc2S(=O)(=O)N2CCCC2)cc1	inactive	inactive	inactive	inactive	inactive	inactive	–	–	–	–	–	–
CC1CCC2(C(=O)O)CCC3(C)C(=CCC4C5(C)CCC(O)C(C)(CO)C5CCC43C)C2C1(C)O (stereo not drawn)	inactive	inactive	inactive	inactive	inactive	inactive	–	–	–	–	–	–
CON(C)C(=O)[C@H](O)[C@H](Cc1ccccc1)NC(=O)c1cc2cc(Cl)ccc2[nH]1	inactive	inactive	inactive	inactive	inactive	inactive	–	–	–	–	–	–
